tim10-1 inh = inhibits growth of tim10-1 mutant yeast; AID 463190; 330,000 compounds, 2.2% hits; inhibition, % at 20 µM; S. cerevisiae tim10-1 ts strain growth, BacTiter-Glo, 24 h;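 active = inhibition of at least 40%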;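 note: mutant grown at 25 °C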
NALP3 yeast inh = inhibitors of NALP3 inflammasome in yeast; Yeast reconstituted NLRP3/ASC/caspase-1, beta-gal luminescence, 24 h; inhibition, % at 10 µM; 330,000 compounds, 0.39% hits; AID 2825;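 active = inhibition of 50% or more; inactive = inhibition below 50%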
NALP1 yeast inh = blocks the NALP1 inflammasome reconstituted in yeast | S. cerevisiae NALP1/ASC/caspase-1 growth, X-gal OD620, 72 h | inhibition, % at 10 µM | 280,000 compounds, 0.61% hits; in the data active = inhibition mostly above about 24%, no sharp cut-off; inactive = mostly below about 32%
SKKanGAS inh = inhibitors of SKKanGAS S. pyogenes growth in kanamycin (SK-promoter or general growth effect); BacTiter-Glo, 6 h; inhibition, % at 7.5 µM; 300,000 compounds, 1.3% hits; AID 1662;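 active = mean replicate score, as percent of positive control median, at least 50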;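 note: strain carries kanamycin resistance gene driven by streptokinase promoter and grows in 40 µg/ml kanamycin; loss of luminescence reflects streptokinase promoter inhibition or plain growth inhibition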
TIM10 inh = inhibits growth of TIM10 yeast strain. 330,000 compounds, 1.4% hits. S. cerevisiae TIM10 strain growth, BacTiter-Glo luminescence, 24 h. AID 463195. inhibition, % at 10 µM;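 active = inhibition of 40% or more at the single tested concentration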;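 note: wild-type TIM10 isogenic control strain grown at permissive 25 °C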
tim23-1 inh = growth inhibitors of tim23-1 mutant yeast | S. cerevisiae tim23-1 growth, BacTiter-Glo luminescence, 24 h | inhibition, % at 20 µM | AID 463212 | 330,000 compounds, 1.3% hits;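 active = growth inhibition of the mutant yeast at or above 50%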;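 note: temperature-sensitive mutant grown at 25 °C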
TIM10 conf = TIM10 yeast growth inhibition, confirmed; shares compounds with TIM10 inh; S. cerevisiae tim10 strain growth, BacTiter-Glo luminescence, 24 h; inhibition, % at 10 µM; 4,600 compounds, 63% hits; AID 463215;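 active = inhibition of yeast growth at or above a set limit in either of two replicates at 10 µM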; note: this counterscreen used the strain with wild-type TIM10
Large screens that a line does not name were inactive (follow-up assays come after a bar, where shown). Compounds with a hit are over-represented: about 4.9% of the library has one in this group of screens.

O=C(Nc1nc(-c2ccccc2)cs1)C1COc2ccccc2O1 (configuration not stated)	TIM10 inh 41.1 | TIM10 conf 34.9
COc1ccc(OC)c2[nH]c(=O)c(CCNC(=O)c3ccc(Br)o3)cc12	TIM10 inh 47 | TIM10 conf inactive
Nc1nonc1C(=O)NCCN=Cc1cc(Cc2ccccc2)cc(Br)c1O	SKKanGAS inh 52, TIM10 inh 51 | TIM10 conf 67
C[C@@]12CCC3[C@@](CCC4[C@@]3(C)CCC[C@@]4(C)C(=O)Nc3ccc(Cl)cc3)(CC1=O)C2 (some centres not stated)	none (no result: NALP1 yeast inh, SKKanGAS inh)
Cc1c(Cl)cccc1NC(=S)NCCCN(C)C	TIM10 inh 45.7 | TIM10 conf inactive
COc1cc(OC)cc(-c2nc3ccccc3c(=O)n2OC(=O)c2ccc(C)c(C)c2)c1	TIM10 inh 50.3 | TIM10 conf inactive
O=C(NCC1(c2ccccc2)CCCC1)c1ccc(Br)cc1	TIM10 inh 40.9 | TIM10 conf inactive
S=C(NCc1ccc(Cl)cc1)Nc1ccccc1	TIM10 inh 41.6 | TIM10 conf inactive
Cn1c(=O)n(Cc2ccccc2)c(=O)c2c1nc1n2CCCN1C1CCCCC1	TIM10 inh 41.0 (no result: NALP1 yeast inh) | TIM10 conf inactive
CSCCC(NC(=O)c1ccccc1Br)C(=O)NNC(=O)c1cc(C)oc1C (configuration not stated)	none (no result: NALP1 yeast inh, SKKanGAS inh)
N#CC(c1nc2ccccc2nc1N1CCCC1)S(=O)(=O)c1ccccc1 (configuration not stated)	TIM10 inh 41 | TIM10 conf inactive
Cc1cccc(-n2c(C)c(-c3ccccc3)[nH]c2=S)c1	TIM10 inh 42.7 | TIM10 conf 38.4
COc1ccc(NC2CCCN(C(=O)c3ccc(C(C)=O)cc3)C2)cc1 (configuration not stated)	none
c1ccc(-c2csc(Nc3cccnc3)n2)cc1	TIM10 inh 41.6 | TIM10 conf inactive
O=C(NC1CCN(S(=O)(=O)c2ccc(Cl)c(F)c2)CC1)c1cccnc1	none
COc1ccc(NC(=O)c2cccc3ccccc23)cc1	none
CC(OC(=O)C1=Cc2ccccc2OC1)C(=O)NCc1ccco1 (configuration not stated)	none
COc1ccc(-c2nn(-c3ccccc3)cc2C(=O)N2CCN(S(=O)(=O)c3cccc(F)c3)CC2)cc1	none (no result: NALP1 yeast inh)
CCN(c1ccccc1)S(=O)(=O)c1ccc(Cl)c(NC(=O)COC(=O)c2cc(O)c3ccccc3c2O)c1	TIM10 inh 44.7 (no result: NALP1 yeast inh) | TIM10 conf 31.6
C=C(C)COc1ccc2c(C)c(CCC(=O)N3C[C@H]4C[C@@H](C3)c3cccc(=O)n3C4)c(=O)oc2c1	none
OCc1cn(-c2ccc(Cl)cc2)nn1	none
Cc1ccc(S(=O)(=O)CC(=O)N2CCN(c3ccc(F)cc3)CC2)cc1	none
Cn1cc(C(=O)N/N=C/c2c(O)ccc3ccccc23)ccc1=O	none
S=C(Nc1ccc(Oc2ccccc2)cc1)NC1CCCCC1	SKKanGAS inh 54, TIM10 inh 40 | TIM10 conf 41
Cc1ccccc1-c1cn(-c2ccccc2)c(=S)[nH]1	TIM10 inh 41 | TIM10 conf 51
C=CCSc1nnc2c(n1)[nH]c1c(C)cccc12	TIM10 inh 47.3 | TIM10 conf 37.1
O=C1COc2ccc(NC(=O)c3ccccc3C(=O)O)cc2N1	none
O=C(NN=Cc1cc(Br)c(O)c(Br)c1)c1ccccc1NS(=O)(=O)c1cccs1	none (no result: NALP1 yeast inh, SKKanGAS inh)
Oc1ccc(-c2cccc(-c3ccc(O)cc3)n2)cc1	TIM10 inh 44 | TIM10 conf 32
CCC1Cc2c(nc(N)c3c(N)nc(N4CCCCC4)c(C#N)c23)O1 (configuration not stated)	none
FC(F)(F)c1nnc(-c2ccccc2)nc1Sc1ccccc1	TIM10 inh 44.7 | TIM10 conf inactive
Fc1cccc(NC(=S)NNc2c3ccccc3nc3ccccc23)c1	none (no result: tim10-1 inh, NALP3 yeast inh, TIM10 inh, tim23-1 inh)
Brc1cccc(C2Nc3cccc4cccc(c34)N2)c1	none (no result: NALP1 yeast inh)
CC(C)C(=O)Nc1ncc(Cc2ccc(Cl)cc2)s1	TIM10 inh 47 | TIM10 conf 34
O=[N+]([O-])c1ccc(O)c(/C=N/n2cnc3ccccc32)c1	TIM10 inh 41 | TIM10 conf 66
O=C(N/N=C/c1ccccn1)c1ccc(NC(=O)c2ccccc2Cl)cc1	none
CC(Oc1ccc(F)cc1)C(=O)Nc1cc(Cl)ccc1-n1cncn1 (configuration not stated)	none (no result: NALP1 yeast inh)
Cn1c(SCc2ccc(C#N)cc2)nnc1-c1cccc(Cl)c1	TIM10 inh 45.5 | TIM10 conf inactive
